# In PubChem BioAssay AID686979 (National Center for Advancing Translational Sciences (NCATS), 2013):
# The campaign covered roughly 420,000 compounds. About 50,000 (12%) were called active. Another 26% or so got no clear call; they are omitted. The sample as a whole holds a higher share of actives than the screen did. A number with no mark means an inactive call. Calls follow the shape of the dose curve; as a rule, active = well fitted inhibition curve with a large enough effect; inconclusive = small, poorly fitted or top-dose-only effect; inactive = flat fitted curve, though single readings scatter.
# Assay: qHTS for Inhibitors of human tyrosyl-DNA phosphodiesterase 1 (TDP1): qHTS in cells in presence of CPT; also: nearly all actives have a fitted effect of over 55% in size
# Conditions: chicken DT40 Tdp1-/-;hTDP1 cells + 20 nM CPT, ATP luminescence, 48 h; series mostly up to 46.2 µM; activity change, negative = growth inhibition: at the top concentration
# Method in brief: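 Chicken DT40 Tdp1-/- cells complemented with human TDP1, 400 cells/well, exposed to compounds plus 20 nM camptothecin for at least 48 h at 37 C; viability read as ATP content by CellTiter-Glo luminescence.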
# % is scaled to controls: 0 for no effect and ±100 for the full control effect; potency is read from the fitted curve at half-maximal effect.
SMILES,"activity change, negative = growth inhibition",Potency
COc1cccc(CNCCc2c[nH]c3ccccc23)c1OCc1ccccc1F,,10.3 µM (active)
Cc1[nH]c2ccccc2c1C(=O)COC(=O)C(C)C,-4.53%,
CC(=O)O[C@]1(C(C)=O)CC[C@H]2[C@@H]3CCC4=CC(=O)CC[C@]4(C)[C@@]3(F)[C@@H](O)C[C@@]21C,-16.5%,
CSc1nnc(CNC(=O)c2ccccc2)n1-c1ccc(F)cc1,-0.846%,
CSc1nc(N(C)NC(=O)c2cccc(C)c2)c2ccccc2n1,,0.0517 µM (active)
Cc1ccc(Sc2ccncc2S(N)(=O)=O)cc1,3.01%,
CC1CCN(C(=O)c2ccc3c(=O)n4c(nc3c2)CCCCC4)CC1,-3.88%,
CC(=O)NC(=S)Nc1ccc(NC(=O)c2cccnc2)cc1,13.6%,
c1ccc(CSCCc2ccncc2)cc1,-26.6%,
Cc1ccccc1N/N=C/c1ccc(N2CCOCC2)cc1,-18.7%,
COC(=O)Cc1cnc(NC(=O)CSc2nc(C(C)C)cc(=O)[nH]2)s1,13.8%,
C=C1C=C(C(F)F)n2ncc(C(=O)NCCc3ccccc3OC)c2N1,,15.8 µM (active)
O=[N+]([O-])c1cccc(C=NN=Cc2ccccc2O)c1,4.42%,
O=C1c2ccccc2C(Nc2ccc3c(c2)OCCO3)N1Cc1ccco1 (configuration not stated),,20.6 µM (active)
CC(C)n1c(O)c(N=Nc2ccccn2)c2ccccc21,-9.09%,
O=C(CCc1ccccc1)NCc1cccnc1,3.47%,

SMILES,"activity change, negative = growth inhibition",Potency
O=C(Nc1nnc(CCOCCOCCc2nnc(NC(=O)c3ccco3)s2)s1)c1ccco1,-11.4%,
CS(=O)(=O)C1=NN2C(=N)/C(=C\c3ccc(OCCOc4ccccc4)cc3)C(=O)N=C2S1,16%,
COc1ccccc1CN1CCNC(=O)C1CC(=O)N(C)CC1CCOCC1 (configuration not stated),-8.06%,
O=C(COC(=O)CNS(=O)(=O)c1ccc(F)c(F)c1F)NC1CCCC1,-18.3%,
CC(C)(C)NC(=O)CSc1nc(-c2ccc(F)cc2)cc(C(F)(F)F)n1,,20.6 µM (active)
COc1ccc(-n2nc(C(=O)NCC(=O)N3CCCCCC3)c3ccccc3c2=O)cc1Cl,,18.4 µM (active)
CCC1C(=O)c2ccccc2N(C)C1=O (configuration not stated),15.8%,
CCCC(=O)n1nc(-c2ccccc2)nc1N,-6.98%,
CC(C)C[C@H]1CNC(=O)C(=O)N1C[C@@H]1CCCN1C[C@H](Cc1ccccc1)N1C[C@H](CC(C)C)N(CC2CCCCCC2)C(=O)C1=O,2.28%,
COC(=O)c1ccc(/C=C2/C(=O)Oc3ccccc32)cc1,0.0303%,
Cc1cc(C(=O)NC2CCN(Cc3ccccc3)CC2)n[nH]1,1.51%,
CS(=O)(=O)c1ccc2nc(NC(=O)C3C4C=CC(C4)C3C(=O)O)sc2c1 (configuration not stated),-6.9%,
Cc1ccccc1NCC(=O)N/N=C\c1ccc([N+](=O)[O-])s1,,8.2 µM (active)
COCCn1c(C)cc(C(=O)CSc2nnc(C3CC3)n2C2CC2)c1C,-5%,
CCCCc1ccc(NC(=S)NCCCN2CCOCC2)cc1,-16%,
O=C(CSc1nc(C2CC2)nc2ccccc12)Nc1cccc(O)c1,-16.6%,
